According to PubChem BioAssay AID1159580 (chemical genetic matrix, 2015):
About 2,000 (36%) of roughly 5,500 compounds were called active. Not shown: some 18% with an inconclusive outcome. Cut-off read from the data, not from the text of the source: active = normalized growth mostly below about 0.91 (no sharp cut-off); inconclusive = no clear call, values can overlap the other calls; inactive = mostly above about 0.92. The list shows a part of the results.

Assay: chemical genetic growth profiling, strain panel (AID 1159580);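 note: tested at 20 µM; growth read once vehicle control cultures reached saturation at 30 °C; 1 = growth at the plate median or of vehicle wells; lower values mean less growth of the strain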
Conditions: S. cerevisiae deletion strains, growth OD

Measured: normalized growth

O=C(O)CCCCCCCC(O)C(O)CCCCCCO (stereo not given)
inactive: locus YHR030C, strain SLT2, hits give low values 1.02 | locus YHR079C, strain IRE1, hits give low values 1.01 | locus YJL095W, strain BCK1, hits give low values 1 | locus YJR066W, strain TOR1, hits give low values 0.935 | locus YLR113W, strain HOG1, hits give low values 0.987 | locus YNL183C, strain NPR1, hits give low values 0.954 | locus YOR231W, strain MKK1, hits give low values 0.991 | locus YPL256C, strain CLN2, hits give low values 1.01

Cn1cnc2c(NCc3ccccc3)nc(NCCO)nc21
inactive: locus YAL013W, strain DEP1, hits give low values 0.989 | locus YAL040C, strain CLN3, hits give low values 1.08 | locus YCL061C, strain MRC1 (second series), hits give low values 0.99 | locus YDR150W, strain NUM1, hits give low values 0.998 | locus YDR363W, strain ESC2, hits give low values 1.01 | locus YER002W, strain NOP16, hits give low values 1.05 | locus YGR078C, strain PAC10, hits give low values 0.988 | locus YGR229C, strain SMI1, hits give low values 0.991 | locus YJR075W, strain HOC1, hits give low values 0.981 | locus YMR263W, strain SAP30, hits give low values 0.984 | locus YMR307W, strain GAS1, hits give low values 1 | locus YNL175C, strain NOP13, hits give low values 1 | locus YNL197C, strain WHI3, hits give low values 0.982 | locus YNL224C, strain SQS1, hits give low values 1 | locus YNL322C, strain KRE1, hits give low values 0.992 | locus YOR083W, strain WHI5 (second series), hits give low values 0.988 | locus YPL055C, strain LGE1, hits give low values 1
